In PubChem BioAssay (NCI):
The panel holds about 79,000 compounds, 15% with a hit somewhere; the sample as a whole holds those more often. No stated cut-off is given here; in the data, active means growth inhibition above about 70%; inactive means the rest.

What was measured:
[1] = NCI Yeast Anticancer Drug Screen. Data for the rad50 strain (AID 155);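 further: 0% = growth of vehicle-only cultures of the same strain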; details: S. cerevisiae rad50 strain growth inhibition; at 50.0 µM; hits give high values
Outline: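 Compounds were tested on a yeast strain with an engineered DNA damage repair alteration; the reported value is growth inhibition normalised to vehicle treatment.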

[2] = NCI Yeast Anticancer Drug Screen. Data for the mec2-1 strain (AID 157); details: S. cerevisiae mec2-1 strain, at 50.0 µM, hits give high values
Outline: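 Compounds were applied to mec2-1 yeast cells. Their growth was then compared with that of vehicle-treated cultures to give growth inhibition.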

[3] = NCI Yeast Anticancer Drug Screen. Data for the sgs1 mgt1 strain (AID 161);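 further: 0% = growth of cultures given vehicle only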; details: S. cerevisiae sgs1 mgt1 strain, at 50.0 µM, hits give high values
Outline: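 This yeast growth screen uses a strain with defined DNA-repair lesions; compound-treated growth is compared with vehicle-treated growth.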

[4] = NCI Yeast Anticancer Drug Screen. Data for the cln2 rad14 strain (AID 165);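 further: 0% = growth equal to vehicle treated cultures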; details: S. cerevisiae cln2 rad14 strain, at 50.0 µM, hits give high values
Outline: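 Strain: cln2 rad14 yeast, altered in cell cycle control and DNA damage repair. Read-out: growth inhibition vs vehicle.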

[5] = NCI Yeast Anticancer Drug Screen. Data for the bub3 strain (AID 167); details: S. cerevisiae bub3 mutant strain, at 50.0 µM, hits give high values
Outline: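 Growth of a checkpoint-deficient yeast mutant is measured after compound exposure. Values represent inhibition relative to vehicle.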

[6] = NCI Yeast Anticancer Drug Screen. Data for the mlh1 rad18 strain (AID 175); details: S. cerevisiae mlh1 rad18 strain growth inhibition; at 50.0 µM; hits give high values
Outline: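 A repair-deficient yeast strain is exposed to test compound, and growth is scored relative to vehicle-treated controls.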

Measured: growth inhibition

CCOC(=O)C(C)c1nc2ccc(C(F)(F)F)cc2[nH]c1=O (configuration not stated)
inactive: [1] 2.15% | [2] 16.7% | [3] 40.4% | [4] 14.2% | [5] 43.4% | [6] 39.5%

C=C[C@]1(C)C[C@@H](OC(=O)CO)[C@@]2(C)[C@H](C)CC[C@]3(CCC(=O)[C@H]32)[C@@H](C)[C@@H]1O
inactive: [1] -28.6% | [2] -23.3% | [3] 14.3% | [4] 30.2% | [5] -49.4% | [6] -2.15%

C=CC1CC[N-]CC1.[Cl][Cu][Cl]
inactive: [1] 6.4% | [2] -1.9% | [3] 2.75% | [4] -7.6% | [5] -14.6% | [6] 6.35%

Cc1cc2c(SCc3ccccc3Cl)nc(N)nc2nc1C
inactive: [1] 15.7% | [2] 12.3% | [3] 5.65% | [4] -35% | [5] -12.6% | [6] 31.6%

O=S1(=O)OCCOS(=O)(=O)C1(I)I
inactive: [1] 11.7% | [2] -26.2% | [3] -2.35% | [4] 11.4% | [5] -9.7% | [6] 16.2%

COC(=O)C1Cc2cc(OC)c(OC)cc2C(c2ccc(OC)c(OC)c2)C1C(N)=O (configuration not stated)
inactive: [1] -7.9% | [2] 11.3% | [3] -8.3% | [4] 0.25% | [5] -0.9% | [6] -1.95%

CC(C)CCCC(C)CCCC(C)CCCC(C)CC(=O)O (configuration not stated)
inactive: [1] -9.35% | [2] -25.5% | [3] -16.9% | [4] 43% | [5] -1.2% | [6] -23.3%

Cc1ccccc1NC(=S)NC(=O)c1ccccc1
inactive: [1] 30.9% | [2] 19.2% | [3] 62.8% | [4] -34.8% | [5] 64% | [6] 48.2%

CCNC1=C(Cl)C(=O)c2ccccc2C1=O
inactive: [1] -11.9% | [2] -9.8% | [3] 12.2% | [4] -21.4% | [5] 8.7% | [6] 14.9%

CC(C)(C)c1cc(C(=O)Nc2cc(Br)c(Br)cc2S(N)(=O)=O)cc(C(C)(C)C)c1O
inactive: [1] 37% | [2] 7.8% | [3] 31.6% | [4] 25% | [5] 39.8% | [6] 37.9%

C=CCOC(=O)Nc1ccc(C)c(NC(=O)OCC=C)c1
inactive: [1] -28.3% | [2] -45% | [3] -9.1% | [4] -25.5% | [5] -12.6% | [6] -33.1%

CSc1cccc(N=C(C#N)C2=C(O)c3ccccc3C2=O)c1
inactive: [1] 21.1% | [2] 1.85% | [3] 9.65% | [4] 38.6% | [5] 21.5% | [6] 24.4%

CCC(=O)Cc1cnccn1
inactive: [1] -47.1% | [2] -32.5% | [3] -12.3% | [4] -10.1% | [5] -9.15% | [6] -12.4%

[O]=[W](=[O])([OH])[OH]
inactive: [1] -11.3% | [2] -13.2% | [3] -15.4% | [4] 11.7% | [5] -11.6% | [6] -17.5%

Cc1cc(N)c(N=Cc2ccccc2[N+](=O)[O-])cc1C
inactive: [1] 26.2% | [2] 11.5% | [3] 39.8% | [4] -58.8% | [5] 24.8% | [6] 20.9%

O=C1/C=C2/C=CC=CN2C(=O)/C=C2/C=CC=CN12
inactive: [1] -1.6% | [2] -15.3% | [3] -15% | [4] 1.65% | [5] 0.95% | [6] -11.9%

COC(=O)CCc1c[nH]c2ccc(N)cc12
inactive: [1] -12.8% | [2] -31.2% | [3] -14.8% | [4] 18.2% | [5] -14.5% | [6] -13.7%

NC(=S)NNC(=O)CCC(=O)Nc1ccccc1Cl
inactive: [1] -0.15% | [2] -2.3% | [3] -11.8% | [4] 37.2% | [5] -3.95% | [6] 6.65%

O=C=Nc1ccc([N+](=O)[O-])cc1
inactive: [1] -0.9% | [2] 15.7% | [3] 1.2% | [4] -20.6% | [5] 32.9% | [6] -8.75%

CC1=C(/C=C/C(O)CC(O)(C(F)(F)F)C(F)(F)F)C(C)(C)CCC1 (configuration not stated)
inactive: [1] 38% | [2] 20.8% | [3] 18.9% | [4] 43.2% | [5] 17% | [6] 63.1%

Cc1oc2cc(O)ccc2c(=O)c1-c1ccccc1Br
inactive: [1] 9.85% | [2] 24.9% | [3] 17.4% | [4] -24.6% | [5] 15.9% | [6] 27.4%

COc1cccc(C2c3cc4c(cc3OC(N3CCCC3)C2C)OCO4)c1O (configuration not stated)
inactive: [1] 13.6% | [2] -18.6% | [3] 3.3% | [4] -19.8% | [5] 12.3% | [6] -11.1%

O=S(=O)(O)c1cccc2ccc(O)cc12
inactive: [1] -4.05% | [2] -4.1% | [3] -2.05% | [4] -36.8% | [5] -11.1% | [6] 43.6%

O=C1CCC(C(=O)Nc2ccc(Cl)c(Cl)c2)N1 (configuration not stated)
inactive: [1] 1.75% | [2] 10.6% | [3] 8.5% | [4] -10.7% | [5] 1.1% | [6] -8.15%

COc1nc(N)c([N+](=O)[O-])c(OC)n1
inactive: [1] -11.9% | [2] -14.8% | [3] -2.7% | [4] -28.2% | [5] -9.85% | [6] -19.4%

COc1cc(Br)c(C=Nc2cccc3cc(OC)c(OC)cc23)cc1OC
inactive: [1] -0.9% | [2] -14.3% | [3] -9.9% | [4] 20.4% | [5] -27.1% | [6] -15.9%

COc1ccc2cc3n(c2c1)CCc1cc(OC)c(OC)cc1-3
inactive: [1] 13.6% | [2] -10.8% | [3] 5.9% | [4] 23.9% | [5] 3% | [6] 14.2%

Clc1cnc(Oc2ccccc2)c2ccccc12
inactive: [1] 2.3% | [2] -22.2% | [3] -10.2% | [4] -37.4% | [5] -1.5% | [6] -9.35%

CC(=O)Nc1ccc(/C=c2\sc3nnc(CCC(=O)Nc4ccccc4Cl)n3c2=O)cc1
inactive: [1] -16.4% | [2] -17.7% | [3] -20.1% | [4] 7.6% | [5] 7.1% | [6] -9.55%

N#CCCN(CCC#N)c1ccc(/C=C2/C=C(c3ccccc3)OC2=O)cc1
inactive: [1] 22.4% | [2] -0.25% | [3] 19.1% | [4] 7.75% | [5] -5.85% | [6] 11.3%

O=C(c1ccccc1)N(N=C(c1ccc([N+](=O)[O-])cc1)c1ccc([N+](=O)[O-])cc1)c1ccccc1
inactive: [1] 24.7% | [2] 15.1% | [3] -6.6% | [4] -5.9% | [5] 5% | [6] 10.6%

COc1cc(C(C)Cl)ccc1OC(=O)c1ccccc1 (configuration not stated)
inactive: [1] 10.8% | [2] -5% | [3] 3.95% | [4] -10.2% | [5] 12.2% | [6] 4.5%

COc1cc(C)ccc1C(=O)C[n+]1ccc2ccccc2c1
inactive: [1] -41.3% | [2] -1.35% | [3] -25.9% | [4] -56.1% | [5] -1.55% | [6] -2.5%

C/C(C#CC1=CCCCC1)=N\Nc1ccc([N+](=O)[O-])cc1[N+](=O)[O-]
inactive: [1] -3.45% | [2] -24.4% | [3] -8.1% | [4] -4.3% | [5] -7.75% | [6] 1.1%

CC(=O)OCC(=O)C1(O)CCC2C3CCC4=CC(=O)CCC4(C)C3(SC#N)CC(=O)C21C (configuration not stated)
inactive: [1] -8% | [2] 19.9% | [3] 27.2% | [4] 13.2% | [5] 11.8% | [6] 2.45%

CCCCCCCOc1ccc(C2=C(c3ccccc3)C(=O)C(c3ccccc3)=C2c2ccccc2)cc1
inactive: [1] 22.4% | [2] 3.3% | [3] 8.3% | [4] 15.9% | [5] 3.95% | [6] 2.4%

CC(=O)OCC1CCCCO1 (configuration not stated)
inactive: [1] 2.6% | [2] -1.65% | [3] -6.1% | [4] -0.2% | [5] -0.2% | [6] -4.7%
